Source: PubChem BioAssay AID1159580 (chemical genetic matrix, 2015)
Values joined by “and” are separate entries in the source; they are usually repeats but may differ in a detail not shown here. Equal values may be shown once. Screen size: about 5,500 compounds; about 2,000 (36%) were called active. Another 18% or so got no clear call; they are omitted. No stated cut-off is given here; in the data, active means normalized growth mostly below about 0.91 (no sharp cut-off); inconclusive means no clear call, values can overlap the other calls; inactive means mostly above about 0.92. The list shows a part of the results.

Test: chemical genetic growth profiling, strain panel (AID 1159580);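 further: tested at 20 µM; growth read once vehicle control cultures reached saturation at 30 °C; 1 = growth at the plate median or of vehicle wells; lower values mean less growth of the strain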
Conditions: growth OD

Measured: normalized growth

COc1ccc2cc([C@H](C)C(=O)O)ccc2c1
active: S. cerevisiae deletion strains, locus YLR113W, strain HOG1, active compounds read low 0.757 | S. cerevisiae deletion strains, locus YNL298W, strain CLA4, active compounds read low 0.848 | S. cerevisiae deletion strains, locus YPL256C, strain CLN2, active compounds read low 0.807
inactive: S. cerevisiae deletion strains, locus YJR075W, strain HOC1, active compounds read low 1.01 and 0.988 | S. cerevisiae deletion strains, locus YKL009W, strain mrt4, active compounds read low 0.916 | S. cerevisiae deletion strains, locus YKL068W, active compounds read low 0.983 | S. cerevisiae deletion strains, locus YKL085W, strain MDH1 (second series), active compounds read low 0.977 | S. cerevisiae deletion strains, locus YKL085W, strain MDH1, active compounds read low 0.977 | S. cerevisiae deletion strains, locus YKL160W, strain elf1, active compounds read low 0.988 | S. cerevisiae deletion strains, locus YKL190W, strain CNB1, active compounds read low 1 | S. cerevisiae deletion strains, locus YKR001C, strain vps1, active compounds read low 0.943 | S. cerevisiae deletion strains, locus YKR026C, strain gcn3, active compounds read low 0.983 | S. cerevisiae deletion strains, locus YKR091W, strain srl3, active compounds read low 0.982 | S. cerevisiae deletion strains, locus YLL001W, strain dnm1, active compounds read low 0.982 | S. cerevisiae deletion strains, locus YLL026W, active compounds read low 0.997 | S. cerevisiae deletion strains, locus YLL041C, strain sdh2, active compounds read low 0.971 | S. cerevisiae deletion strains, locus YLR027C, strain aat2, active compounds read low 0.971 | S. cerevisiae deletion strains, locus YLR039C, strain RIC1, active compounds read low 0.929 | S. cerevisiae deletion strains, locus YLR058C, strain SHM2, active compounds read low 1.01 | S. cerevisiae deletion strains, locus YLR102C, strain apc9, active compounds read low 0.986 | S. cerevisiae deletion strains, locus YLR221C, strain rsa3, active compounds read low 0.993 | S. cerevisiae deletion strains, locus YLR258W, strain gsy2, active compounds read low 0.982 | S. cerevisiae deletion strains, locus YLR262C, strain YPT6 (second series), active compounds read low 0.944 | S. cerevisiae deletion strains, locus YLR262C, strain YPT6, active compounds read low 0.903 | S. cerevisiae deletion strains, locus YLR268W, strain sec22, active compounds read low 1.05 | S. cerevisiae deletion strains, locus YLR320W, strain mms22, active compounds read low 0.955 | S. cerevisiae deletion strains, locus YLR330W, strain CHS5, active compounds read low 0.997 | S. cerevisiae deletion strains, locus YLR342W, strain FKS1 (second series), active compounds read low 0.98 | S. cerevisiae deletion strains, locus YLR342W, strain FKS1, active compounds read low 0.967 | S. cerevisiae deletion strains, locus YLR357W, strain rsc2, active compounds read low 0.963 | S. cerevisiae deletion strains, locus YLR370C, strain arc18, active compounds read low 0.971 | S. cerevisiae deletion strains, locus YLR371W, strain rom2, active compounds read low 0.989 | S. cerevisiae deletion strains, locus YLR384C, strain iki3, active compounds read low 0.976 | S. cerevisiae deletion strains, locus YLR418C, strain cdc73, active compounds read low 0.971 | S. cerevisiae deletion strains, locus YML016C, strain PPZ1, active compounds read low 1 | S. cerevisiae deletion strains, locus YML032C, strain rad52, active compounds read low 1 | S. cerevisiae deletion strains, locus YML120C, strain ndi1, active compounds read low 0.99 | S. cerevisiae deletion strains, locus YML124C, strain tub3, active compounds read low 0.992 | S. cerevisiae deletion strains, locus YMR058W, strain fet3, active compounds read low 0.969 | S. cerevisiae deletion strains, locus YMR078C, strain ctf18, active compounds read low 0.977 | S. cerevisiae deletion strains, locus YMR125W, strain sto1, active compounds read low 0.972 | S. cerevisiae deletion strains, locus YMR129W, active compounds read low 0.96 | S. cerevisiae deletion strains, locus YMR205C, strain PFK2, active compounds read low 0.974 | S. cerevisiae deletion strains, locus YMR223W, strain ubp8, active compounds read low 0.963 | S. cerevisiae deletion strains, locus YMR231W, strain pep5, active compounds read low 0.987 | S. cerevisiae deletion strains, locus YMR263W, strain SAP30, active compounds read low 1.01 and 0.996 | S. cerevisiae deletion strains, locus YMR307W, strain GAS1, active compounds read low 0.955 | S. cerevisiae deletion strains, locus YNL067W, strain RPL9B, active compounds read low 1.02 | S. cerevisiae deletion strains, locus YNL071W, strain lat1, active compounds read low 0.96 | S. cerevisiae deletion strains, locus YNL128W, strain TEP1, active compounds read low 0.996 and 0.976 | S. cerevisiae deletion strains, locus YNL153C, strain GIM3, active compounds read low 1.02 and 1.01 | S. cerevisiae deletion strains, locus YNL175C, strain NOP13, active compounds read low 0.964 | S. cerevisiae deletion strains, locus YNL183C, strain NPR1, active compounds read low 0.88 | S. cerevisiae deletion strains, locus YNL197C, strain WHI3, active compounds read low 0.963 | S. cerevisiae deletion strains, locus YNL209W, strain ssb2, active compounds read low 0.978 | S. cerevisiae deletion strains, locus YNL224C, strain SQS1, active compounds read low 0.978 | S. cerevisiae deletion strains, locus YNL233W, strain BNI4, active compounds read low 1.02 | S. cerevisiae deletion strains, locus YNL248C, strain rpa49, active compounds read low 0.977 | S. cerevisiae deletion strains, locus YNL250W, strain rad50, active compounds read low 0.928 | S. cerevisiae deletion strains, locus YNL271C, strain bni1, active compounds read low 0.938 | S. cerevisiae deletion strains, locus YNL307C, strain MCK1, active compounds read low 0.98 | S. cerevisiae deletion strains, locus YNL322C, strain KRE1 (second series), active compounds read low 0.938 | S. cerevisiae deletion strains, locus YNL322C, strain KRE1, active compounds read low 1.01 and 0.995 | S. cerevisiae deletion strains, locus YNR049C, strain mso1, active compounds read low 0.972 | S. cerevisiae deletion strains, locus YNR052C, strain pop2, active compounds read low 0.969 | S. cerevisiae deletion strains, locus YOL006C, strain TOP1, active compounds read low 1.06 | S. cerevisiae deletion strains, locus YOL012C, strain htz1 1.17 | S. cerevisiae deletion strains, locus YOL147C, strain pex11, active compounds read low 0.994 | S. cerevisiae deletion strains, locus YOR001W, strain rrp6, active compounds read low 0.957 | S. cerevisiae deletion strains, locus YOR061W, strain CKA2, active compounds read low 1 | S. cerevisiae deletion strains, locus YOR069W, strain VPS5, active compounds read low 1 | S. cerevisiae deletion strains, locus YOR070C, strain gyp1, active compounds read low 0.978 | S. cerevisiae deletion strains, locus YOR080W, strain dia2, active compounds read low 0.976 | S. cerevisiae deletion strains, locus YOR083W, strain WHI5 (second series), active compounds read low 0.972 | S. cerevisiae deletion strains, locus YOR083W, strain WHI5, active compounds read low 1.01 | S. cerevisiae deletion strains, locus YOR106W, strain vam3, active compounds read low 0.978 | S. cerevisiae deletion strains, locus YOR136W, strain idh2, active compounds read low 0.993 | S. cerevisiae deletion strains, locus YOR144C, strain elg1, active compounds read low 0.995 | S. cerevisiae deletion strains, locus YOR184W, strain ser1, active compounds read low 0.958 | S. cerevisiae deletion strains, locus YOR231W, strain MKK1, active compounds read low 0.898 | S. cerevisiae deletion strains, locus YOR265W, strain rbl2, active compounds read low 0.994 | S. cerevisiae deletion strains, locus YOR270C, strain vph1, active compounds read low 0.938 | S. cerevisiae deletion strains, locus YOR290C, strain snf2, active compounds read low 0.937 | S. cerevisiae deletion strains, locus YOR316C, strain cot1, active compounds read low 0.999 | S. cerevisiae deletion strains, locus YPL051W, strain arl3, active compounds read low 0.994 | S. cerevisiae deletion strains, locus YPL055C, strain LGE1, active compounds read low 0.99 and 0.992 | S. cerevisiae deletion strains, locus YPL078C, strain atp4, active compounds read low 0.979 | S. cerevisiae deletion strains, locus YPL106C, strain sse1, active compounds read low 0.994 | S. cerevisiae deletion strains, locus YPL240C, strain hsp82, active compounds read low 0.993 | S. cerevisiae deletion strains, locus YPL241C, strain CIN2, active compounds read low 1 | S. cerevisiae deletion strains, locus YPR119W, strain clb2, active compounds read low 0.977 | S. cerevisiae deletion strains, locus YPR141C, strain kar3, active compounds read low 0.961 | S. cerevisiae deletion strains, locus YPR163C, strain tif3, active compounds read low 0.987 | S. cerevisiae deletion strains, locus YPR167C, strain met16, active compounds read low 0.986 | S. cerevisiae deletion strains, strain wtn01, active compounds read low 1.01 | S. cerevisiae strains, strain wild type, active compounds read low 1
